The target in assay [1] is ATP-dependent translocase ABCB1 (Homo sapiens) (UniProt P08183). Kind of assay: MDR1 (ABCB1) efflux transporter inhibition, cell-based (AID 377; in the data active = fluorescence slope change above about 50%). The following applies: MDR1-expressing cells, fluorescent substrate accumulation slope; stronger effect = higher value; concentration not given here.
Assay [2] is described as follows: hESC survival regulators, cell-based (AID 493140; call rule not given here;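 note: cells exposed to compounds for four days before counting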). The following applies: human embryonic stem cell survival screen; stronger effect = higher value.
A short description of assay [3]: liver-stage malaria parasite growth inhibition, primary screen, cell-based, HepG2, luciferase luminescence, HepG2 viability (AID 624349; in the data active = parasite load remaining mostly below about 12%, no sharp cut-off; inactive = mostly above about 10%;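 note: 100% = mean of DMSO negative control wells on the same plate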). The following applies: P. berghei liver stage in HepG2, luciferase luminescence, concentration not given here; parasite load remaining: stronger effect = lower value; viability: measured here: HepG2 viability without parasites.
The nature of assay [4]: sensitizers of A549 cells to miR-34 induction, primary screen, imaging, A549 dox-inducible miR-34, nuclei and caspase counts (AID 1347080). The following applies: A549 miR-34 inducible, Hoechst nuclei count, 48 h.
The nature of assay [5]: survival rescue of mitochondrial mutant cells in low glucose, primary screen, MELAS cybrids, Rieske KO mouse fibroblasts, CellTiter-Glo (AID 1508586;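 active = mean z-score across replicates of 1.96 or higher in either the MELAS or the Rieske mutant cell line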;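 note: z relative to plate mean and SD of compound and empty wells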). In general terms: ATP-based viability assays read luminescence as a measure of living cells.
Assay [6] concerns Hepatitis C virus NS3 helicase. Kind of assay: HCV NS3 helicase inhibitors, primary screen, biochemical, fluorescence polarization, LOPAC1280 library (AID 687035; in the data active = inhibition above about 37%). Conditions: Purified HCV NS3 helicase, Cy5-dT15 ssDNA binding fluorescence polarization; stronger effect = higher value; concentration not given here. (Fluorescence polarisation rises when a labelled molecule tumbles more slowly, as on binding a larger partner.)

Assay [7] can be described thus: Cy5 fluorescence quenching or enhancement artefacts, artefact control for HCV NS3 helicase inhibitor project, biochemical, LOPAC1280 (AID 687037; call rule not given here). Conditions: Cy5-DNA-NS3h complex fluorescence interference counterscreen. A general note: A counterscreen serves to expose hits that act by an unwanted route or on another target.
Assay [8] can be described thus: phospholipid biosynthesis inhibitors in animal cells, primary screen, cell-based, LOPAC library, screen 4 (AID 1347384; call rule not given here). The following applies: phospholipid biosynthesis inhibition screen, at 10 µM.
The nature of assay [9]: viability rescue of complex I mutant cybrids, primary screen, cell-based, galactose medium, ATP luminescence (AID 1645843;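 active = z-score of at least 1.8 in each of two replicates, scored against plate mean and spread of sample wells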;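 note: positive z means more ATP and so rescue of galactose-driven cybrid death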). The following applies: complex I mutant cybrid cells, 72 h, stronger effect = higher value.
Assay [10] can be described thus: circadian clock period modulators, cell-based, LOPAC library, luminescence reporter (AID 2774; call rule not given here;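 note: values are relative to mean of DMSO wells on each plate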). Conditions: circadian reporter cells, at 7 µM, actives lie on both sides.
Assay [11] concerns the target NAD(+) hydrolase SARM1 (Homo sapiens) (UniProt Q6SZW1). Kind of assay: SARM1 TIR NADase inhibitors, cell lysate, NAD-Glo luminescence (AID 1508614;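 active = compound whose remaining NAD level is above about 45 nM, limit read from the data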;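 note: higher remaining NAD means stronger inhibition of SARM1 NADase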). The following applies: SAM-TIR HEK293T lysate NADase, at 1 µM, stronger effect = higher value.
Assay [12] has as its target Mitogen-activated protein kinase 7 (Homo sapiens) (UniProt Q13164). In words: ERK5 transactivation activators in reporter cells, primary screen, cell-based, HTS (AID 1508626;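 active = luciferase signal above three times the same-plate solvent-only control wells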;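 note: luciferase driven by Gal4-ERK5 fusion binding five Gal4 sites before minimal TATA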). The following applies: HeLa Gal4-ERK5 transactivation, 18 h, at 5 µM, stronger effect = higher value.
The mark [13] stands for this setting: stronger effect = lower value, cell number ratio, induced over uninduced.
Setting [14] is: measured here: relative caspase fold change +Dox/-Dox.
Where [15] appears, read: measured here: total cells with miR-34 induction, stronger effect = lower value.
The mark [16] stands for this setting: measured here: total cells without miR-34 induction.
The mark [17] stands for this setting: MELAS cybrid survival, CellTiter-Glo 48 h, stronger effect = higher value.
The mark [18] stands for this setting: Rieske KO mouse fibroblast survival, CellTiter-Glo 72 h.

“And” between values parts separate entries of the source, which are not always exact repeats. Equal values may be shown once. Records with an inconclusive call do not appear. The source made the active and inactive calls.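 Rule for the calls, unless noted: active = compounds whose cell count with miR-34 switched on is under 0.7 times the count with it off; inactive = the rest.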

ATP-dependent translocase ABCB1 (Homo sapiens), sequence (P08183 whole entry, looked up): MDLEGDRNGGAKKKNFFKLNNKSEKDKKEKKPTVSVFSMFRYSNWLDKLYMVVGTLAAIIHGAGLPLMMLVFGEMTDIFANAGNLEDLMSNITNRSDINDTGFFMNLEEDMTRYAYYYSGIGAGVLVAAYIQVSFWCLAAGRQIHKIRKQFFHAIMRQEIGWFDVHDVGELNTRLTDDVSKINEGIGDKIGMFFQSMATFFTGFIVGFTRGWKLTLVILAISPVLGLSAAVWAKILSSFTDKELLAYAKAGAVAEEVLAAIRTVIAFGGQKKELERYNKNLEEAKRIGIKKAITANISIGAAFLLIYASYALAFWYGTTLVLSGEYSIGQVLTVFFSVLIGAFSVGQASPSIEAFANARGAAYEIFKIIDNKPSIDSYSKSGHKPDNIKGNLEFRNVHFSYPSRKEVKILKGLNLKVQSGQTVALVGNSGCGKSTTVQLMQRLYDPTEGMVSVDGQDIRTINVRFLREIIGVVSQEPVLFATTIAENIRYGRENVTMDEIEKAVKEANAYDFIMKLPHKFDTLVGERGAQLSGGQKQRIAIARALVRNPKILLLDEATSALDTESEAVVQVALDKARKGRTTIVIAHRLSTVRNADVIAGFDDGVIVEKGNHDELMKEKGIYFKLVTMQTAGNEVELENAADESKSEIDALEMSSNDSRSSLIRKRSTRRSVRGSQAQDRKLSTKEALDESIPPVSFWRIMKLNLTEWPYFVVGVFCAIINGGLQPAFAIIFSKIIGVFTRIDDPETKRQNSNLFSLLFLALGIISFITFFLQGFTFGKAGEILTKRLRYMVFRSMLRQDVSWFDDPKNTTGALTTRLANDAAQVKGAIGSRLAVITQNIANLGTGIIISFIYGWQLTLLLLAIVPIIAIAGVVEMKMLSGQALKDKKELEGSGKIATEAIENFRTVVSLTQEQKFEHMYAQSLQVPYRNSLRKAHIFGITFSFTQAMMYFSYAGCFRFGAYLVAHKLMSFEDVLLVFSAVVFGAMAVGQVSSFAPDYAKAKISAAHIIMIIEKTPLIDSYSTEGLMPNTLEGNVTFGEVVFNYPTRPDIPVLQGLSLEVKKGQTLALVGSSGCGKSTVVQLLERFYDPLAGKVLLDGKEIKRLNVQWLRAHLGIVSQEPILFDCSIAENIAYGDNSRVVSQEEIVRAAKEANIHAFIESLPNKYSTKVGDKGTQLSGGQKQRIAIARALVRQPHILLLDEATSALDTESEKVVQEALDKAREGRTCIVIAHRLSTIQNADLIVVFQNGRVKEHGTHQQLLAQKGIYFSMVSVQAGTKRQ
Mitogen-activated protein kinase 7 (Homo sapiens), sequence (Q13164 whole entry, looked up, the tested form may be a part): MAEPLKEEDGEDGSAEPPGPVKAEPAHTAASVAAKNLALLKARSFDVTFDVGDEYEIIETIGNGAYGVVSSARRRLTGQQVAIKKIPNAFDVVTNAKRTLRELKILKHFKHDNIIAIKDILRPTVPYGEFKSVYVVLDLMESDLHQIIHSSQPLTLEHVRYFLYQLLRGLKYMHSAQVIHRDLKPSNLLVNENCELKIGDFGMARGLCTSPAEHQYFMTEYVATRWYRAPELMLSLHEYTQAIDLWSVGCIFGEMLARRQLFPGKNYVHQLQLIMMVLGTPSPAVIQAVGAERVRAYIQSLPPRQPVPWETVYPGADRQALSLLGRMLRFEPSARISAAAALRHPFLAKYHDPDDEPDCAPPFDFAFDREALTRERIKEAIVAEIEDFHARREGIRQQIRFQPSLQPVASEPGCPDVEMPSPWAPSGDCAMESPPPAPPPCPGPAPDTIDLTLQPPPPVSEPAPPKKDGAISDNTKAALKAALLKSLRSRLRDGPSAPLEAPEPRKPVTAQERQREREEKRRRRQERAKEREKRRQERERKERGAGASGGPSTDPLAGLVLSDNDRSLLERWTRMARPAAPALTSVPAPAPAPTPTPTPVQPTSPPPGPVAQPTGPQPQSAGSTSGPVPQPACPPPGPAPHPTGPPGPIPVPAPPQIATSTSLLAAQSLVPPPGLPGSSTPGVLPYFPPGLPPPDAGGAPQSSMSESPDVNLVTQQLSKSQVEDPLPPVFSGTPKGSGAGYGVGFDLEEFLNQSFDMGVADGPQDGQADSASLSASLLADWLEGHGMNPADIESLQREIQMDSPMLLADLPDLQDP
NAD(+) hydrolase SARM1 (Homo sapiens), sequence (Q6SZW1 whole entry, looked up, the tested form may be a part): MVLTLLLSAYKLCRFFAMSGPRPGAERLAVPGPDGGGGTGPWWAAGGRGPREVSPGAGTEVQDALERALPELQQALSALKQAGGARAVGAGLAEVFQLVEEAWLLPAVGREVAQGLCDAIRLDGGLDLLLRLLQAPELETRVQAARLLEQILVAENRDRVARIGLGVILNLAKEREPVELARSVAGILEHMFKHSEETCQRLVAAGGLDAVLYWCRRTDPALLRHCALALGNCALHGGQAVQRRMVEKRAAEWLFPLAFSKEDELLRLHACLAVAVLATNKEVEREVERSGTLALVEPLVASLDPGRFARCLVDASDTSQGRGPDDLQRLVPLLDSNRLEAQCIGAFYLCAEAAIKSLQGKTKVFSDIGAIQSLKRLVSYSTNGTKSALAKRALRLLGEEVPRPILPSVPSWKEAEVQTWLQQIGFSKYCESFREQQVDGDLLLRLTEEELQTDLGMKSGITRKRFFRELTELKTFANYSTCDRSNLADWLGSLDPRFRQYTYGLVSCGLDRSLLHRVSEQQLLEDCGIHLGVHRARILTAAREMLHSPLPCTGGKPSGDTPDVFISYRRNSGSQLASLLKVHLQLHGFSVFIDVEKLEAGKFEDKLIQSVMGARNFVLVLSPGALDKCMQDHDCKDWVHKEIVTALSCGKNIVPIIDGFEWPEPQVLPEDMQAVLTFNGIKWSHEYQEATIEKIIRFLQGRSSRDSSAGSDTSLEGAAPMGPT

The viability is a read-out of living cells in per cent, often relative to untreated cells. Regarding `O=C1CC(c2ccc(O)cc2)Oc2cc(O)cc(O)c21` (configuration not stated), in assay [1], the fluorescence slope change is 29.7% (inactive). Moreover, the survival in assay [2] was 12.5 (inactive). Moreover, the parasite load remaining in [3] is 129% (inactive) and 75.7% (inactive). Besides, the viability in assay [3] was 105% and 74.5%. Further, the fold change in assay [4] (setting [13]) is 0.857 (inactive) and 0.936 (inactive); in assay [4] (setting [14]), 1.25 and 0.746. Besides, the cell count in assay [4] (setting [15]) was 9030 and 10100; in assay [4] (setting [16]), 10500 and 10800. Also, the z-score in assay [5] (setting [17]) was -0.339 (inactive); in assay [5] (setting [18]), 0.634.
As a reminder, the inhibition is the drop in the measured response relative to a control, in per cent. As for `N#C/C(=C\c1ccc(-c2cc(Cl)ccc2Cl)o1)C(=O)Nc1cccc2ncccc12`, the inhibition in assay [6] is -12% (inactive). Besides, the fluorescence ratio (interference) in assay [7] is 0.8 (active). The fold change is 1.06 (inactive) and 0.955 (inactive) in assay [4] (setting [13]); 0.614 and 1.48 in assay [4] (setting [14]). Also, the cell count is 1870 and 5590 in [4] (setting [15]); 1750 and 5850 in [4] (setting [16]). Moreover, the result in assay [8] was inactive. Also, the z-score in assay [9] was 0.46 (inactive).
Regarding `CCCCC[C@H](O)/C=C/[C@@H]1[C@@H](C/C=C\CCCC(=O)O)[C@H](O)C[C@H]1O`, the survival in assay [2] is 98.1 (inactive). Also, the fold change in assay [4] (setting [13]) was 0.925 (inactive) and 0.811 (inactive) and 0.869 (inactive); in assay [4] (setting [14]), 1.48 and 1.52 and 1.28. Moreover, the cell count was 5990 and 4790 and 5310 in assay [4] (setting [15]); 6480 and 5900 and 6110 in [4] (setting [16]).
`CCCCCCCCCCCCCCCCCCOC[C@H](COP(=O)([O-])OCC[N+](C)(C)C)OC`: the period change in assay [10] is -0.025 h (inactive). Moreover, the survival in assay [2] was 97.7 (inactive). In assay [6], the inhibition was 0% (inactive). For the same molecule, the fluorescence ratio (interference) in assay [7] was 1 (inactive). For the same molecule, the fold change is 0.77 (inactive) and 1.03 (inactive) and 1.02 (inactive) in [4] (setting [13]); 1.7 and 0.981 and 0.958 in [4] (setting [14]). In addition, the cell count is 1920 and 5950 and 5710 in assay [4] (setting [15]); 2500 and 5760 and 5620 in [4] (setting [16]). Also, the molecule was classed as inactive in assay [8]. For the same molecule, the z-score in assay [9] is -0.975 (inactive).
Turning to `CCC(CO)Nc1nc(NCc2ccccc2)c2ncn(C(C)C)c2n1` (configuration not stated), the period change in assay [10] is 1.22 h (active). In addition, the inhibition in [6] is 0% (inactive). The fluorescence ratio (interference) in assay [7] is 1 (inactive). The fold change in assay [4] (setting [13]) is 1.36 (inactive) and 0.915 (inactive); in assay [4] (setting [14]), 0.998 and 1.15. Moreover, the cell count in [4] (setting [15]) was 1560 and 4690; in assay [4] (setting [16]), 1150 and 5130. The molecule was called inactive in assay [8]. Also, the figures for the z-score in [5] (setting [17]), in [5] (setting [18]) and in assay [9] were -0.381 (inactive), 0.0764 and -0.51 (inactive), respectively.
For the molecule `CNCC(O)C(O)C(O)C(O)CO` (configuration not stated), the survival in assay [2] is 4.5 (inactive). Besides, the parasite load remaining in assay [3] was 95.3% (inactive). For the same molecule, in assay [3], the viability was 101%. In addition, the fold change was 0.893 (inactive) and 0.901 (inactive) in [4] (setting [13]); 1.03 and 1.16 in assay [4] (setting [14]). Also, the cell count in assay [4] (setting [15]) was 8100 and 7840; in [4] (setting [16]) it was 9080 and 8700. For the same molecule, the z-score in [5] (setting [17]) is -0.226 (inactive); in assay [5] (setting [18]) it was 0.0963.
Consider `O=C1c2c(O)cc(O)cc2OC(c2ccc(O)c(O)c2)C1O` (configuration not stated), for which the period change in assay [10] is -0.11 h (inactive). Besides, the inhibition in assay [6] was -3% (inactive). In addition, the fluorescence ratio (interference) in assay [7] is 1 (inactive). Further, the molecule was called inactive in assay [8]. The z-score was -0.361 (inactive) in [5] (setting [17]); 0.683 in assay [5] (setting [18]); 0.265 (inactive) and -0.07 (inactive) and 0.43 (inactive) in [9].
For `CC[C@H](C)[C@H]1O[C@]2(CC[C@@H]1C)C[C@@H]1C[C@@H](C/C=C(\C)[C@@H](O[C@H]3C[C@H](OC)[C@@H](O[C@H]4C[C@H](OC)[C@@H](O)[C@H](C)O4)[C@H](C)O3)[C@@H](C)/C=C/C=C3\CO[C@@H]4[C@H](O)C(C)=C[C@@H](C(=O)O1)[C@]34O)O2`, the parasite load remaining in [3] is 26.5% (inactive) and 28.8% (inactive). In assay [3], the viability is 44.6% and 96.5%. Besides, the fold change in [4] (setting [13]) is 0.862 (inactive) and 0.935 (inactive); in assay [4] (setting [14]), 0.479 and 1.24. Also, the cell count in assay [4] (setting [15]) is 6180 and 7180; in assay [4] (setting [16]), 7170 and 7680. Also, the z-score is -1.97 (inactive) and -0.0039 (inactive) in assay [5] (setting [17]); 0.878 and -0.186 in assay [5] (setting [18]); -1.77 (inactive) in assay [9]. For the same molecule, the remaining NAD in assay [11] is 10 nM (inactive). In addition, the luciferase signal in assay [12] was 44 AU (inactive).
`CCCNC1CCc2nc(N)sc2C1` (configuration not stated): the fold change in assay [4] (setting [13]) was 0.968 (inactive) and 0.933 (inactive) and 0.946 (inactive); in assay [4] (setting [14]) it was 2.07 and 1.64 and 3.69. Besides, the cell count is 9570 and 9980 and 9760 in [4] (setting [15]); 9890 and 10700 and 10300 in [4] (setting [16]). The z-score in assay [5] (setting [17]) is -0.192 (inactive); in assay [5] (setting [18]) it was 0.744; in [9] it was 1.44 (inactive) and 0.095 (inactive).
Take `COc1ccc2cc(C(C)C(=O)O)ccc2c1` (configuration not stated): the parasite load remaining in assay [3] is 40.8% (inactive). For the same molecule, the viability in assay [3] stood at 47.4%. Further, the fold change in [4] (setting [13]) is 0.873 (inactive) and 1.59 (inactive) and 0.829 (inactive); in assay [4] (setting [14]), 1.19 and 0.614 and 0.98. Moreover, the cell count in [4] (setting [15]) was 8070 and 7920 and 7570; in [4] (setting [16]), 9240 and 4980 and 9130. In addition, the z-score in [5] (setting [17]) was -0.171 (inactive) and 0.614 (inactive); in assay [5] (setting [18]), 0.627 and 0.253; in [9] it was 0.575 (inactive).
